Calls of active or inactive are those of the source. Unless noted, no rule for the calls is given here.
Experiments:
[1] = tested on: XIP peptide (Xip251-270) binding; test: XIP fragment 251-270 binding compounds – biochemical, small-molecule microarray, fluorescence 635/667 nm, 0.1 µg/mL protein, primary screen (AID 1182); settings: fluorescent protein binding, 635 nm, higher = more signal, called active from +8 up or from −8 down
[2] = tested on: XIP peptide (Xip251-270); test: compounds binding XIP fragment 251-270 – biochemical, small-molecule microarray, fluorescence 635/667 nm, 0.5 µg/mL protein, primary screen (AID 1183); settings: fluorescence 635 nm, higher = more signal
[3] = blood-stage malaria parasite viability loss – strain 3D7, DAPI fluorescence, 100 nL, primary screen (AID 1184);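 also: parasites grown inside human red blood cells in medium with human serum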; settings: P. falciparum 3D7 growth, 3 d, higher = more signal
[4] = target: Homeobox protein Hox-A13 (Mus musculus) (UniProt Q62424); test: disruptors of Hoxa13 oligonucleotide interaction – biochemical, fluorescence polarization, labeled oligonucleotide, primary screen (AID 1185); settings: Hoxa13:DNA binding, 15 min, higher = more signal, called active from +8 up or from −8 down
[5] = blockers of DNA damage checkpoint Chk1 activation – imaging, HeLa, hydroxyurea, phospho-Chk1 antibody, percent positive cells, primary screen (AID 1186); settings: hydroxyurea-induced phospho-Chk1 immunofluorescence imaging, higher = more signal
[6] = blockers of DNA damage checkpoint Chk1 activation – imaging, HeLa, hydroxyurea, phospho-Chk1 nuclear intensity, primary screen (AID 1187); settings: hydroxyurea-induced phospho-Chk1 immunofluorescence imaging, higher = more signal

Sequence of Homeobox protein Hox-A13 (Mus musculus) (Q62424 whole entry, looked up): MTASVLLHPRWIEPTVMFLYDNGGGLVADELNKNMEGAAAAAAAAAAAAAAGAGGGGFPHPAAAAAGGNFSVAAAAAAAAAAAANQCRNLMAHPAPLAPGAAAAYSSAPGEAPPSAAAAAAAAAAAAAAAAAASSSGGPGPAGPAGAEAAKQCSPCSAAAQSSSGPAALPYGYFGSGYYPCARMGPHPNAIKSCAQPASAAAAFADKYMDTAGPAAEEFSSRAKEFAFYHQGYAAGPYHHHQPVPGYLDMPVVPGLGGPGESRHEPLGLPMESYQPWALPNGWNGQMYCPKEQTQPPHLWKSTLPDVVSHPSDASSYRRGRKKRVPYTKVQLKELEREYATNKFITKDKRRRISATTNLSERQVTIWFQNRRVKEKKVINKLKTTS

| Compound | composite z-score [1] | composite z-score [2] | z-score [3] | z-score [4] | z-score [5] | z-score [6] |
| --- | --- | --- | --- | --- | --- | --- |
| COC(=O)[C@@]1(Cc2ccccc2)[C@H]2c3cc(C(=O)N4CCCC4)n(Cc4ccc(C)o4)c3C[C@H]2CN1C(=O)c1ccccc1 | 1.04 (inactive) | 0.814 | -1.11 | -4.62 (inactive) | 0.56 (inactive) | 0.421 (inactive) |
| CN1CCC(CCCO)=CC1c1ccc(CN2CCCC2)cc1 (stereo not drawn) | 0.426 (inactive) | 0.506 | -1.18 | -2.07 (inactive) | 0.56 (inactive) | 0.903 (inactive) |
| COc1ccc(CCN2C(=O)[C@@]3(Cc4ccccc42)c2ccccc2C(=O)N(Cc2ccccc2Cl)[C@H]3c2ccc(CO)cc2)cc1 | -0.227 (inactive) | 0.285 | -1.37 | -0.482 (inactive) | -0.214 (inactive) | -0.322 (inactive) |
| CC(=O)C1=CCC(c2ccccc2)N(S(=O)(=O)c2ccc(C)cc2)C1 (stereo not drawn) | 0.651 (inactive) | 0.473 | -1.33 | -3.89 (inactive) | 0.532 (inactive) | 0.216 (inactive) |
| CCC[C@@H]1C=C(C(=O)O)[C@H](c2ccc(C)cc2)N1S(=O)(=O)c1ccc(C)cc1 | -0.0617 (inactive) | 0.884 | 0.977 | -3.27 (inactive) | 0.941 (inactive) | 1.34 (inactive) |
| COc1ccc(C(O)C2C=CC3C(=O)NC(=O)C3N2Nc2ccccn2)cc1OCc1ccccc1 (stereo not drawn) | 0.816 (inactive) | -0.0026 | -0.235 | -2.68 (inactive) | 0.682 (inactive) | 0.581 (inactive) |
| CC(C)CNC(=O)[C@@H]1c2ccccc2C(=O)N(Cc2cc(C(F)(F)F)cc(C(F)(F)F)c2)[C@H]1c1ccc(CO)cc1 | -0.133 (inactive) | -0.308 | -1.2 | -1.46 (inactive) | -0.236 (inactive) | 0.21 (inactive) |
| C=CCC(OC(C)=O)[C@@H]1[C@@H](N(Cc2ccc(-c3cccc(C(F)(F)F)c3)o2)C(=O)c2ccc(C)cc2)c2cc(OCCCO)ccc2N1C(=O)c1ccc(-c2ccccc2)cc1 (stereo partly drawn) | 2.96 (inactive) | 0.0783 | -2.5 | -1.07 (inactive) | -0.205 (inactive) | -0.266 (inactive) |
| COC(=O)[C@]1(Cc2ccccc2N=[N+]=[N-])N=C(c2ccc(OCCCO)cc2)O[C@@H]1c1ccccc1N=[N+]=[N-] | 0.404 (inactive) | 0.614 | -2.09 | -2.31 (inactive) | -0.53 (inactive) | -0.923 (inactive) |
| CCCCCN1CC=CC23O[C@@H]4C=CCOC(=O)[C@@H]4[C@H]2C(=O)N(CCCO)[C@@H]3C1=O (stereo partly drawn) | 0.591 (inactive) | 0.747 | -1.8 | -3.67 (inactive) | 0.679 (inactive) | 0.402 (inactive) |
| COCCOC(=O)N1C(=O)[C@@]2(c3cc(C#CCC(C(=O)OC)C(=O)OC)ccc31)[C@H](c1ccccc1OCCO)N1[C@H](c3ccccc3)[C@H](c3ccccc3)OC(=O)[C@H]1[C@@H]2C(=O)N1CCc2cc(OC)c(OC)cc2C1 | 0.201 (inactive) | 0.64 | -2.06 | 0.498 (inactive) | -0.122 (inactive) | 0.261 (inactive) |
| CC(C)(C)OC(=O)CC[C@@]1(C(=O)NCCN2CCOCC2)N=C(c2ccc(OCCCO)cc2)O[C@@H]1c1ccccc1 | 1.38 (inactive) | 0.825 | 0.248 | -4.84 (inactive) | -0.396 (inactive) | -0.395 (inactive) |
| Cc1ccccc1C(O)C1C=CC2C(=O)N(C)C(=O)C2N1N1CCCCC1 (stereo not drawn) | 0.547 (inactive) | 0.576 | 0.737 | -6.67 (inactive) | 0.193 (inactive) | -0.0403 (inactive) |
| Cc1ccc([C@H]2C(C(=O)O)=C[C@@H](C)N2S(=O)(=O)c2ccc(C)cc2)cc1 | 1.78 (inactive) | -0.43 | 0.159 | -3.09 (inactive) | 0.502 (inactive) | 0.176 (inactive) |
| COc1ccc([Si](C)(C)[C@@H]2[C@@H](CC(=O)N(CCO)Cc3ccccc3)O[C@]3(C(=O)N(C)c4ccccc43)[C@H]2C)cc1 | 1.74 (inactive) | 0.626 | -1.55 | -6.65 (inactive) | -0.36 (inactive) | -1.47 (inactive) |
| CC(C)C(=C=CC[C@@H](O)c1ccccc1OCCO)C[C@@H](O)c1ccccn1 | 2.26 (inactive) | 0.499 | -1.35 | -4.89 (inactive) | 0.0231 (inactive) | 0.215 (inactive) |
| C=C(COC)/C(=C/C[C@H](OC(=O)c1ccncc1)c1cccc(OCCO)c1)c1cc(C(=O)OC)ccc1OC | 1.46 (inactive) | 0.153 | -2.96 | -4.05 (inactive) | -0.681 (inactive) | -0.764 (inactive) |
| CCOC(=O)C[C@H]1[C@H](OC(=O)c2ccc(-c3ccccc3)cc2)[C@@H](NC(=O)c2ccc3ccccc3c2)c2cc(OCCCO)ccc2N1C(=O)Cc1ccc(OC)cc1 | -0.341 (inactive) | -0.0332 | -0.884 | -1.89 (inactive) | -0.192 (inactive) | 0.0873 (inactive) |
